This is an account of results in PubChem BioAssay (NCI).

Test [1] is described as follows: NCI Yeast Anticancer Drug Screen. Data for the rad50 strain (AID 155).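 Also: 0% = growth of vehicle-only cultures of the same strain.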 As to conditions: S. cerevisiae rad50 strain growth inhibition, stronger effect = higher value. In outline:
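DNA repair mutant yeast, compound exposure, growth read-out; inhibition is taken relative to vehicle.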

Test [2] in a line: NCI Yeast Anticancer Drug Screen. Data for the mec2-1 strain (AID 157). The following applies: S. cerevisiae mec2-1 strain, stronger effect = higher value. In outline: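 mec2-1 yeast strain, carrying an alteration in DNA damage repair or cell cycle control, was exposed to compounds; growth inhibition was measured relative to vehicle-treated controls.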
Test [3] in a line: NCI Yeast Anticancer Drug Screen. Data for the sgs1 mgt1 strain (AID 161).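 Also: 0% = growth of cultures given vehicle only.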 The following applies: S. cerevisiae sgs1 mgt1 strain, stronger effect = higher value. In outline: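 This yeast growth screen uses a strain with defined DNA-repair lesions; compound-treated growth is compared with vehicle-treated growth.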
Test [4] is described as follows: NCI Yeast Anticancer Drug Screen. Data for the cln2 rad14 strain (AID 165).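 Also: 0% = growth equal to vehicle treated cultures.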 As to conditions: S. cerevisiae cln2 rad14 strain, stronger effect = higher value. In outline:
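Yeast carrying cln2 and rad14 alterations (cell cycle control and DNA damage repair) were exposed to compounds. Growth inhibition was measured against vehicle-treated controls.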

Test [5] is described as follows: NCI Yeast Anticancer Drug Screen. Data for the bub3 strain (AID 167). The following applies: S. cerevisiae bub3 mutant strain, stronger effect = higher value. A digest of the protocol: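 In this screen, a yeast mutant lacking normal mitotic checkpoint function is challenged with compound. Relative growth versus vehicle gives the inhibition value.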
Test [6] can be described thus: NCI Yeast Anticancer Drug Screen. Data for the mlh1 rad18 strain (AID 175). As to conditions: S. cerevisiae mlh1 rad18 strain growth inhibition, stronger effect = higher value. A digest of the protocol:
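Growth inhibition of the yeast strain was measured after compound exposure and expressed relative to vehicle-treated controls. The strain carries defined defects in DNA damage repair.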

The mark [7] stands for this setting: at 5.0 µM (retest, dose inferred, filed as 0.5).
[8] abbreviates: at 50.0 µM (retest, dose inferred, filed as 5.0).

Compounds without any hit were thinned out: in the full panel of roughly 79,000, 15% have a hit. Unmarked numbers belong to inactive results. The source made the active and inactive calls. Rule as the data show it: active = growth inhibition above about 70%; inactive = the rest.

On to `O=C(Nc1ncnc2c1ncn2C1CC(O)C(CO)O1)c1ccccc1` (configuration not stated), for which the growth inhibition in test [1] (setting [7]) is 1%; in test [1] (setting [8]) it was 1%; in test [1] (at 50.0 µM), -2.25%; in test [2] (setting [7]) it was -2%; in test [2] (setting [8]), 0%; in test [2] (at 50.0 µM), -11.3%. Also, the growth inhibition in test [3] (setting [7]) was -1%; in test [3] (setting [8]), 1%; in test [3] (at 50.0 µM) it was -0.05%; in test [4] (setting [7]) it was -6%; in test [4] (setting [8]), -2%; in test [4] (at 50.0 µM), -23.9%. Further, the growth inhibition in test [5] (setting [7]) was -2%; in test [5] (setting [8]) it was -1%; in test [5] (at 50.0 µM) it was 54.1%; in test [6] (setting [7]), -4%; in test [6] (setting [8]), 4%; in test [6] (at 50.0 µM), -17.8%.

With `O=C(CCCCCCCCCCc1ccccc1)c1ccc(Cl)cc1`, the growth inhibition in test [1] (setting [7]) was 7%; in test [1] (setting [8]), 76% (active); in test [1] (at 50.0 µM), 83.7% (active); in test [2] (setting [7]), 5%; in test [2] (setting [8]), 79% (active); in test [2] (at 50.0 µM), 42.6%. The growth inhibition in test [3] (setting [7]) is 17%; in test [3] (setting [8]), 89% (active); in test [3] (at 50.0 µM) it was 93.7% (active); in test [4] (setting [7]), 15%; in test [4] (setting [8]), 61%; in test [4] (at 50.0 µM), 70.8% (active). Besides, the growth inhibition is 13% in test [5] (setting [7]); 72% (active) in test [5] (setting [8]); 94.8% (active) in test [5] (at 50.0 µM); 16% in test [6] (setting [7]); 80% (active) in test [6] (setting [8]); 70.6% (active) in test [6] (at 50.0 µM).

For the compound `CCCCC(CC)CN1C(=O)C2C3C=CC(C3)C2C1=O` (configuration not stated), the growth inhibition in test [1] (setting [7]) is -15%; in test [1] (setting [8]), -20%; in test [1] (at 50.0 µM), 32.5%; in test [2] (setting [7]) it was -9%; in test [2] (setting [8]), -20%; in test [2] (at 50.0 µM) it was 19.1%. In addition, the growth inhibition was -2% in test [3] (setting [7]); -9% in test [3] (setting [8]); 39.2% in test [3] (at 50.0 µM); 28% in test [4] (setting [7]); -49% in test [4] (setting [8]); -4.45% in test [4] (at 50.0 µM). For the same compound, the growth inhibition in test [5] (setting [7]) was 3%; in test [5] (setting [8]), -26%; in test [5] (at 50.0 µM) it was 39.1%; in test [6] (setting [7]), -6%; in test [6] (setting [8]), -15%; in test [6] (at 50.0 µM) it was 7.15%.

As for `CCCCCCCCCCCc1ccn[nH]1`, the growth inhibition was -7% in test [1] (setting [7]); 98% (active) in test [1] (setting [8]); 98.4% (active) in test [1] (at 50.0 µM); 3% in test [2] (setting [7]); 99% (active) in test [2] (setting [8]); 99.3% (active) in test [2] (at 50.0 µM). Further, the growth inhibition in test [3] (setting [7]) is 9%; in test [3] (setting [8]), 99% (active); in test [3] (at 50.0 µM) it was 99.3% (active); in test [4] (setting [7]) it was -18%; in test [4] (setting [8]), 99% (active); in test [4] (at 50.0 µM), 98.3% (active). The growth inhibition in test [5] (setting [7]) is 14%; in test [5] (setting [8]), 98% (active); in test [5] (at 50.0 µM), 99% (active); in test [6] (setting [7]), -3%; in test [6] (setting [8]) it was 98% (active); in test [6] (at 50.0 µM), 98.9% (active).

For the compound `O=C(Nc1cccc(Cl)c1)Oc1c(Br)cc(Br)cc1Br`, the growth inhibition was 18% in test [1] (setting [7]); 98% (active) in test [1] (setting [8]); 99% (active) in test [1] (at 50.0 µM); 22% in test [2] (setting [7]); 99% (active) in test [2] (setting [8]); 98.7% (active) in test [2] (at 50.0 µM). Moreover, the growth inhibition was 34% in test [3] (setting [7]); 98% (active) in test [3] (setting [8]); 99% (active) in test [3] (at 50.0 µM); -4% in test [4] (setting [7]); 98% (active) in test [4] (setting [8]); 94.5% (active) in test [4] (at 50.0 µM). For the same compound, the growth inhibition in test [5] (setting [7]) was -7%; in test [5] (setting [8]), 99% (active); in test [5] (at 50.0 µM) it was 97.1% (active); in test [6] (setting [7]), 24%; in test [6] (setting [8]), 99% (active); in test [6] (at 50.0 µM), 99.4% (active).

For `Cn1c2c(c3ccccc31)CCN(CCCN1CCN(c3cccc(Cl)c3)CC1)C2=O`, the growth inhibition in test [1] (setting [7]) is 32%; in test [1] (setting [8]), 32%; in test [1] (at 50.0 µM) it was 79.2% (active); in test [2] (setting [7]), 7%; in test [2] (setting [8]) it was 7%; in test [2] (at 50.0 µM), 54.1%. In addition, the growth inhibition is 22% in test [3] (setting [7]); 22% in test [3] (setting [8]); 78.7% (active) in test [3] (at 50.0 µM); 11% in test [4] (setting [7]); 11% in test [4] (setting [8]); 73.8% (active) in test [4] (at 50.0 µM). For the same compound, the growth inhibition in test [5] (setting [7]) is 2%; in test [5] (setting [8]), 2%; in test [5] (at 50.0 µM), 80% (active); in test [6] (setting [7]), 25%; in test [6] (setting [8]), 25%; in test [6] (at 50.0 µM), 71% (active).

For the compound `O=C1CNC(=O)c2cc(N=Cc3cc(Br)ccc3O)ccc2N1`, the growth inhibition in test [1] (setting [7]) was 10%; in test [1] (setting [8]) it was 95% (active); in test [1] (at 50.0 µM), 82% (active); in test [2] (setting [7]), 8%; in test [2] (setting [8]) it was 98% (active); in test [2] (at 50.0 µM), 62%. Also, the growth inhibition is 13% in test [3] (setting [7]); 96% (active) in test [3] (setting [8]); 93.5% (active) in test [3] (at 50.0 µM); 2% in test [4] (setting [7]); 30% in test [4] (setting [8]); 22.6% in test [4] (at 50.0 µM). For the same compound, the growth inhibition in test [5] (setting [7]) is -1%; in test [5] (setting [8]) it was 95% (active); in test [5] (at 50.0 µM) it was 43.4%; in test [6] (setting [7]), 12%; in test [6] (setting [8]), 97% (active); in test [6] (at 50.0 µM) it was 71.9% (active).

`S=P([S][Sn]([S]P(=S)(c1ccccc1)c1ccccc1)([c]1ccccc1)[c]1ccccc1)(c1ccccc1)c1ccccc1`: the growth inhibition in test [1] (setting [7]) was 22%; in test [1] (setting [8]), 82% (active); in test [1] (at 50.0 µM), 34.9%; in test [2] (setting [7]), 21%; in test [2] (setting [8]) it was 73% (active); in test [2] (at 50.0 µM) it was 19.6%. Further, the growth inhibition in test [3] (setting [7]) was 33%; in test [3] (setting [8]), 96% (active); in test [3] (at 50.0 µM), 91.9% (active); in test [4] (setting [7]) it was 25%; in test [4] (setting [8]), 48%; in test [4] (at 50.0 µM) it was 89.9% (active). Further, the growth inhibition is 24% in test [5] (setting [7]); 69% in test [5] (setting [8]); 89.2% (active) in test [5] (at 50.0 µM); 33% in test [6] (setting [7]); 92% (active) in test [6] (setting [8]); 77.8% (active) in test [6] (at 50.0 µM).

Regarding `CCCCCN(CCCCC)CCNc1ccc(C)c2sc3ccccc3c(=O)c12`, the growth inhibition is 2% in test [1] (setting [7]); 96% (active) in test [1] (setting [8]); 98.6% (active) in test [1] (at 50.0 µM); 7% in test [2] (setting [7]); 97% (active) in test [2] (setting [8]); 97.3% (active) in test [2] (at 50.0 µM). Moreover, the growth inhibition in test [3] (setting [7]) is 17%; in test [3] (setting [8]), 97% (active); in test [3] (at 50.0 µM), 98.2% (active); in test [4] (setting [7]) it was 5%; in test [4] (setting [8]) it was 93% (active); in test [4] (at 50.0 µM), 95.7% (active). Also, the growth inhibition is 7% in test [5] (setting [7]); 97% (active) in test [5] (setting [8]); 96.8% (active) in test [5] (at 50.0 µM); 9% in test [6] (setting [7]); 97% (active) in test [6] (setting [8]); 97% (active) in test [6] (at 50.0 µM).
